The target in assay [1] is Nuclear receptor ROR-gamma (Homo sapiens) (UniProt P51449). Kind of assay: qHTS assay for small molecule antagonists of the retinoid-related orphan receptor gamma (ROR-gamma) signaling pathway (AID 651802).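 Also: luciferase reporter luminescence driven by ROR response element; % is scaled to controls: 0 for no effect and ±100 for the full control effect; nearly all actives have a fitted effect of over 60% in size.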 In outline: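 Luminescence (One-Glo, 30 min RT) measured 16 h after compound addition and doxycycline induction at 37C. Reporter: RORE-luciferase under TET-inducible ROR-gamma in CHO cells.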

The target in assay [2] is Arylsulfatase A (Homo sapiens) (UniProt P15289). The assay is described as follows: qHTS screen for enhancers of Arylsulfatase A (ASA1): LOPAC Validation Assay (AID 720538). In outline:
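MLD patient fibroblasts (SV40, ASA-I179S), 1536-well; adhere 6 hrs; cpd 48h, 37 degree C, 5% CO2; pNCS 0.5mM final in lysis buffer, 14h RT; stop 1N NaOH final; fluor. Ex525/Em598.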

Assay [3] can be described thus: qHTS for compounds that reverse cellular toxicity of Amyloid beta (A-beta) peptide in yeast: LOPAC Validation Assay (AID 720559).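 Also: plate controls were DMSO for no effect and equimolar ferric chloride plus clioquinol rescue for full effect.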 In outline:
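Medium dispensed, compounds pinned, A-beta yeast suspension added; plates held at 30 C for 48 hr; absorbance measured at 600 nm to gauge growth; values scaled between DMSO and FeCl3/clioquinol (equimolar) controls.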

The nature of assay [4]: qHTS for Activators of Parkin Expression: LOPAC Validation Assay (NLuc Reporter) (AID 720572). An outline of the steps: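 Cells harboring the Parkin-promoter coincidence reporter were treated for 24 h at seven concentrations. NLuc output was measured sequentially after the FLuc channel and scaled between DMSO and positive control values.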
Assay [5] can be described thus: qHTS for Activators of Parkin Expression: LOPAC Validation Assay (FLuc Reporter) (AID 720573). In outline: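 Cells seeded, 24 h; compounds pinned, 7-pt dose response; 24 h at 37 C/5% CO2; volume reduced; FLuc reagent 10 min RT; luminescence read. Normalization: DMSO = 0, positive control = 100%.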
Assay [6] in a line: qHTS assay for small molecule agonists of the antioxidant response element (ARE) signaling pathway measured by Nrf2-dependant transcriptional activity (AID 720636; active = well fitted curve in the direction sought with a large enough effect in the repeat runs; an effect the other way counts as inactive or inconclusive;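 also: HepG2 cells with an ARE-driven luciferase reporter; % of control where 0% means no effect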). In outline: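 Nrf2-dependent transcription is measured in ARE-luc HepG2 cells: compound is applied for 16 hr at 37 C after a 6 hr attachment period, and luciferase activity is quantified by luminescence using ONE-Glo.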

Assay [7] in a line: qHTS assay for small molecule antagonists of the retinoid-related orphan receptor gamma (ROR-gamma) signaling pathway - cell viability counter screen (AID 720652; active = well fitted curve in the direction sought with a large enough effect in the repeat runs; an effect the other way counts as inactive or inconclusive;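 also: compound exposure lasted 16 hr before ATP read; % is scaled to controls: 0 for no effect and ±100 for the full control effect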). An outline of the steps: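 Cytotoxicity counter screen: intracellular ATP (CellTiter-Glo luminescence) measured in the doxycycline-induced CHO RORE-luciferase reporter line after 16 hr compound exposure at 37 C, 5% CO2.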

The nature of assay [8]: qHTS assay for small molecule agonists of the antioxidant response element (ARE) signaling pathway measured by Nrf2-dependant transcriptional activity - cell viability counter screen (AID 720653; active = well fitted curve in the direction sought with a large enough effect in the repeat runs; an effect the other way counts as inactive or inconclusive; also: % is scaled to controls: 0 for no effect and ±100 for the full control effect). The note with it: ARE-bla HepG2 viability, CellTiter-Glo ATP luminescence, 16 h; max response: stronger effect = lower value. In outline:
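ARE-bla HepG2 cells (2,000/well) rested 5 hrs at 37C/5% CO2, then exposed to compounds in DMSO for 16 hrs. Viability was read in the same wells as intracellular ATP by luminescence, 30 min at room temperature after reagent addition.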

Assay [9] has as its target T1, Hexokinase-4 (Homo sapiens) + Glucokinase regulatory protein (Homo sapiens) (UniProt P35557+Q14397). Kind of assay: qHTS assay for inhibitors of recombinant human GCK-GKRP interaction: Diaphorase-coupled assay (AID 743205). In outline: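 25 mM Hepes pH 7.6, 5 mM glucose, 0.4 mM ATP, 4 U/ml G6PDH; 10 nM each GST-GCK/FLAG-GKRP. Kinetic fluorescence read, 1/min × 30 min. Normalized: DMSO ± enzyme = max/min.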

In assay [10] the target is T1, Hexokinase-4 (Homo sapiens) + Glucokinase regulatory protein (Homo sapiens). The assay is described as follows: qHTS assay for inhibitors of recombinant human GCK-GKRP interaction: ADP-Glo assay (AID 743206).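 Also: plate controls were DMSO plus enzyme for no effect and no enzyme for full effect.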 An outline of the steps:
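Pin-transferred compounds meet a 15 nM GST-GCK/15 nM FLAG-GKRP/2 uM S6P mix (dispense concentrations). ATP is then added to 0.4 mM final with 5 mM glucose, and the reaction runs 60 min at room temperature. ADP is quantified luminescently.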

Assay [11] shares this target. Kind of assay: qHTS assay for inhibitors of recombinant human GCK-GKRP interaction: HTRF assay (AID 743207).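 Also: 0% = DMSO with GCK present and -100% = DMSO wells lacking GCK.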 An outline of the steps:
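5 nM GST-GCK + 5 nM FLAG-GKRP + 2 uM S6P, pH 7.1 buffer (25 mM Hepes, 2 mM MgCl2, 25 mM KCl, 1 mM DTT, Tween/BSA); pin-transferred cpd; anti-FLAG XL665/anti-GST K; 60 min RT; HTRF.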

A short description of assay [12]: qHTS Assay for Identifying Gametocytocidal Compounds (AID 743244).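 Also: % is scaled to controls: 0 for no effect and ±100 for the full control effect; actives lower the fluorescent signal which means gametocytes are killed.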 The following applies: P. falciparum 3D7 stage III-V gametocytes, alamarBlue, 72 h; max response: stronger effect = lower value. In outline:
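In this qHTS viability screen, late-stage 3D7 gametocytes are incubated with compound for 72 h, then with alamarBlue for 24 h; reduced resorufin fluorescence marks killing.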

Assay [13] is described as follows: qHTS assay for cell viability of HEK293 cells (AID 743288). Also: % is scaled to controls: 0 for no effect and ±100 for the full control effect; nearly all actives have a fitted effect of over 50% in size. The note with it: ATP luminescence (CellTiter-Glo), 18 h; max response: stronger effect = lower value. In outline:
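Viable-cell counts were inferred from luciferase-based ATP content in HEK293 cells seeded at 2,000/well, pre-incubated ≥5 h, then dosed with DMSO-solubilised compounds for 18 h at 37 C.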

Assay [14] in a line: qHTS assay for cell viability of the p53RE-bla HCT-116 cell line (AID 743292). Also: % is scaled to controls: 0 for no effect and ±100 for the full control effect; nearly all actives have a fitted effect of over 55% in size. In outline: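 ATP-based luminescence, 16 h compound exposure at 37 C, p53RE-bla HCT-116 cells at 4,000/well.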
Assay [15] can be described thus: qHTS profiling of the MIPE4 collection as inhibitors of Plasmodium falciparum (3D7) proliferation (AID 743344; call rule not given here;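 also: scaled between DMSO vehicle wells and 0.29 µM artemisinin as full inhibition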). The note with it: P. falciparum 3D7 in erythrocytes, SYBR Green DNA fluorescence, 72 h; at 28.5 µM (top of the series) unless noted. In outline:
(§1)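 Parasite DNA was quantified by SYBR Green I fluorescence (ex 485, em 535 nm) after overnight lysis in saponin/Triton buffer at room temperature. Cultures at 0.3% parasitemia and 2.5% hematocrit were first exposed to compound for 72 h at 37 C; signals were normalised to artemisinin (0.29 uM) and vehicle wells.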

Assay [16] in a line: qHTS profiling for inhibitors of Plasmodium falciparum (3D7) proliferation (AID 743322; call rule not given here;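 also: infected erythrocytes exposed to compound for 72 h before lysis; 100% = DMSO vehicle wells and 0% = 0.29 µM artemisinin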). The following applies: P. falciparum 3D7 proliferation, at 28.7 µM (top of the series). An outline of the steps:
as §1

Assay [17] in a line: qHTS profiling for inhibitors of Plasmodium falciparum (DD2) proliferation (AID 743323; call rule not given here). The note with it: at 28.7 µM (top of the series), lower = more inhibition. In outline: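 P. falciparum Dd2-infected erythrocytes (0.3% parasitemia, 2.5% hematocrit) exposed 72 h at 37 C, 5% CO2. Lysis with SYBR Green, overnight at room temperature, fluorescence 485/535 nm; normalized to 0.29 uM artemisinin and DMSO.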

Assay [18] has as its target Tyrosine-protein kinase Yes (Homo sapiens) (UniProt P07947). The assay is described as follows: qHTS for small molecule inhibitors of Yes1 kinase: Primary Screen (AID 686947).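 Also: plate controls were DMSO with enzyme for no effect and no-enzyme DMSO wells for full effect; nearly all actives have a fitted effect of over 60% in size.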 In outline: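 ADP-Glo luminescence reports ADP formed by 4 nM Yes1 phosphorylating poly(E4Y) (0.3 mg/mL) with 0.1 mM ATP for 60 min at room temperature, following 20 min compound preincubation; normalised between DMSO wells with and without enzyme.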

Assay [19] is described as follows: qHTS for small molecule inhibitors of Yes1 kinase: Counter Assay (AID 686950).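 Also: no kinase present so only ADP-Glo detection of a fixed ADP amount is tested; luminescence from ADP-Glo reporting ADP in a fixed ATP and ADP mixture; 0% = DMSO wells with ATP plus ADP and -100% = ATP-only wells without ADP.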 In outline: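 Measuring interference with ADP-Glo, the assay ran 60 min at room temperature on an ATP/ADP mix lacking enzyme. Values were normalized to ATP-plus-ADP (maximum) and ATP-only (minimum) DMSO controls.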
Assay [20] in a line: qHTS profiling for inhibitors of Plasmodium falciparum (HB3) proliferation (AID 743324).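 Also: 100% = DMSO vehicle wells and 0% = artemisinin-treated control wells.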 The note with it: Plasmodium falciparum HB3 blood-stage proliferation; at 28.7 µM (top of the series). An outline of the steps: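 SYBR Green fluorescence (485 ex/535 em) of lysed cultures, incubated overnight at room temperature in the dark, quantifies parasite DNA. Infected erythrocytes at 0.3% parasitemia and 2.5% hematocrit were exposed 72 h; values normalized to DMSO and 0.29 uM artemisinin controls.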

Values joined by “and” are separate entries in the source; they are usually repeats but may differ in a detail not shown here. Identical values can stand only once. Results filed as inconclusive are left out. Active and inactive are the calls of the source. Unless noted, calls follow the shape of the dose curve; as a rule, active = well fitted curve in the direction sought with a large enough effect; inconclusive = small, poorly fitted or top-dose-only effect, or another doubt; inactive = no such curve, though single readings can be large; an effect the other way counts as inactive or inconclusive.

T1 sequence (P35557 whole entry, looked up): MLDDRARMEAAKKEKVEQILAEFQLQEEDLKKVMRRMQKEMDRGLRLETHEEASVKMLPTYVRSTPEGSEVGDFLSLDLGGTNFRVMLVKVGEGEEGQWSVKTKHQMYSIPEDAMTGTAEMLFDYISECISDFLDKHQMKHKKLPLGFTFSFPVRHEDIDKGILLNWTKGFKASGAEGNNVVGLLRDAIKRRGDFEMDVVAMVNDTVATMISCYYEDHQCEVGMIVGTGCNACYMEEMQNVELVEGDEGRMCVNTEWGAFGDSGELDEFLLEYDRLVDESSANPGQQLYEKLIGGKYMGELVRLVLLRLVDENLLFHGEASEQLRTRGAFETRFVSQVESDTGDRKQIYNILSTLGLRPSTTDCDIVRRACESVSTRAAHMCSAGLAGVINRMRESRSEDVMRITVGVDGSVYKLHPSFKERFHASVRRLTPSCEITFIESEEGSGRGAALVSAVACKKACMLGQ
T1 sequence (Q14397 whole entry, looked up): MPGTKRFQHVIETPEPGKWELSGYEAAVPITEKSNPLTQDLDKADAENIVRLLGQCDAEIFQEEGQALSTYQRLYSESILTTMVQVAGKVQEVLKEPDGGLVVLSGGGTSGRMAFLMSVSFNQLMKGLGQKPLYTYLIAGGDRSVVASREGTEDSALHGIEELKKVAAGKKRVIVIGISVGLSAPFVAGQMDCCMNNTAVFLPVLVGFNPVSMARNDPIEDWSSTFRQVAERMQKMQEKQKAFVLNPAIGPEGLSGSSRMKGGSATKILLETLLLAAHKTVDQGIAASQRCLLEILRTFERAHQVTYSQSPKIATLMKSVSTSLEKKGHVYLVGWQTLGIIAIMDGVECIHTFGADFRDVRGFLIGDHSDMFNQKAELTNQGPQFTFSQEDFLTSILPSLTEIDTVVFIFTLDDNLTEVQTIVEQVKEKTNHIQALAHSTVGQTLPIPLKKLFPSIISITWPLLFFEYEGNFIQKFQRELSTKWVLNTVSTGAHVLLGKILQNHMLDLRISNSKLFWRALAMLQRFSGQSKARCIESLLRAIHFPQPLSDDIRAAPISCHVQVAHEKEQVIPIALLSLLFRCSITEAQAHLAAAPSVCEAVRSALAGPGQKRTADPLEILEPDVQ
Sequence of Arylsulfatase A (Homo sapiens) (P15289 whole entry, looked up): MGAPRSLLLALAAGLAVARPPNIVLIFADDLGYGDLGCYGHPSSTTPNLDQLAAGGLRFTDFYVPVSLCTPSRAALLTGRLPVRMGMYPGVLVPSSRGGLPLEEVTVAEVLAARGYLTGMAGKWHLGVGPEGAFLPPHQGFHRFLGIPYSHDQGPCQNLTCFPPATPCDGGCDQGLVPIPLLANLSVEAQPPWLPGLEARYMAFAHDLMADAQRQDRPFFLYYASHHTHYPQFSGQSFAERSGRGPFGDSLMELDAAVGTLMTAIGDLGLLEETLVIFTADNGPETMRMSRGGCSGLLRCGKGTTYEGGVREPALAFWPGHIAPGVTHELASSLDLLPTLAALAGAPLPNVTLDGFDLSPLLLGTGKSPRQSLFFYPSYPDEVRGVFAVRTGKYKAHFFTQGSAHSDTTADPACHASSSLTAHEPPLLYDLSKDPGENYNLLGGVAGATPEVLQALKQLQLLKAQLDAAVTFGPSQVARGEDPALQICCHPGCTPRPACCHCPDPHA
Sequence of Tyrosine-protein kinase Yes (Homo sapiens) (P07947 whole entry, looked up): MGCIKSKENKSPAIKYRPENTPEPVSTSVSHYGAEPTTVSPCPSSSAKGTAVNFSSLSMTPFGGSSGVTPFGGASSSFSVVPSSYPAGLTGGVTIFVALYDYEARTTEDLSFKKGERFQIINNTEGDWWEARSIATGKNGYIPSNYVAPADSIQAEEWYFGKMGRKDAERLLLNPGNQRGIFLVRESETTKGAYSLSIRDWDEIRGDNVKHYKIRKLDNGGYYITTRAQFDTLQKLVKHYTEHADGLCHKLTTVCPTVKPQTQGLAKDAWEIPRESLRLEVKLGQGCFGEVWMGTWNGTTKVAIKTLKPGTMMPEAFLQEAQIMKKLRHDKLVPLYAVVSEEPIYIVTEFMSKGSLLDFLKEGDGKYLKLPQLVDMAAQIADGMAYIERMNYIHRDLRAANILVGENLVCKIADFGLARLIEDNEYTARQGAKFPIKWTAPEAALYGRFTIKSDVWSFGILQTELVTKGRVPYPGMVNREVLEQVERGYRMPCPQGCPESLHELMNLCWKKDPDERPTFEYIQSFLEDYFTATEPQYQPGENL
Sequence of Nuclear receptor ROR-gamma (Homo sapiens) (P51449 whole entry, looked up): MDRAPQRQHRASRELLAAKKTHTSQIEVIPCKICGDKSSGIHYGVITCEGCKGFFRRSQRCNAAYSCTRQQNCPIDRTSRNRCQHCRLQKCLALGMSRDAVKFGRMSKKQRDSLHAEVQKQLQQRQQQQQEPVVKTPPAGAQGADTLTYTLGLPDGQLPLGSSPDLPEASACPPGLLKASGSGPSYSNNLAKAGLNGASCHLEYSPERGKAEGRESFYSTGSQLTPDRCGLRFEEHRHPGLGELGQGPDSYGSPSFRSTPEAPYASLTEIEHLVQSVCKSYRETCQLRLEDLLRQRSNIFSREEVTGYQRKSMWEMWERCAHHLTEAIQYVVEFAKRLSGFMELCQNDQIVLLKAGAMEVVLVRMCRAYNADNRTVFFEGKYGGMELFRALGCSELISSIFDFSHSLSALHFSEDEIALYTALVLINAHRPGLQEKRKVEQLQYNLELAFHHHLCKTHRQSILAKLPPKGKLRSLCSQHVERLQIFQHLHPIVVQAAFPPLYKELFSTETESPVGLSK

As to `NCCS(=O)(=O)O`, the Potency result in assay [1], in assay [2], in assay [5], in assay [7], in [9] and in assay [10] was “inactive” throughout. Also, the Potency entry in assay [11] and in assay [14] was “inactive” in each case. The molecule was classed as inactive in assay [3], in assay [4] and in assay [6]. In addition, the max response in assay [8] was 5.47% (inactive); in [12], -8.78% (inactive) and 22.4% (inactive); in assay [13], 10.5% (inactive). Besides, in [15], the parasite growth, % of DMSO control was determined as 102%.
As to `CN(C)CCOC(c1ccccc1)c1ccccc1`, the Potency result in [2], in assay [5], in assay [9], in assay [10], in [11] and in [14] was “inactive” throughout. The molecule was classed as inactive in assay [3], in [4] and in assay [6]. Further, the max response in [8] is -12% (inactive); in assay [12], -13.8% (inactive) and 10.9% (inactive); in assay [13], -15% (inactive). The molecule also showed a remaining parasite growth % (stronger effect = lower value) in assay [16] of 85.5%. This molecule showed an activity, percent of control in assay [17] of 32.1%. For the same molecule, the parasite growth, % of DMSO control in [15] amounted to 90.6%.
On to `CC(C)Cc1ccc(C(C)C(=O)O)cc1` (stereo not given), for which the Potency entry in [2], in [5], in [9], in assay [10], in [11] and in assay [14] was “inactive” in each case. The call in assay [3], in [4] and in assay [6] was inactive. Also, the max response in assay [8] was 3.8% (inactive); in [12], 19.9% (inactive) and 9.6% (inactive); in assay [13] it was -10% (inactive).
Consider `CC1(CN2CCC(n3c(=O)[nH]c4ccccc43)CC2)OCc2ccccc2-n2cccc21` (stereo not given), for which, in [18], the Potency entry is “inactive”. For the same molecule, the molecule was classed as inactive in [19]. In assay [12], the max response was -18.7% (inactive) and -2.64% (inactive). This molecule gave a remaining parasite growth % (stronger effect = lower value) in assay [16] of 21.2%. The molecule also gave an activity, percent of control in assay [17] of 17.6%. In addition, in [20], the remaining proliferation (% of control), lower = more inhibition is 0.0183%.
Turning to `O=c1c(O)c(-c2ccc(O)c(O)c2)oc2cc(O)cc(O)c12`, the result in assay [19] and in assay [3] was inactive. In addition, the Potency result in assay [9], in assay [10] and in [11] was “inactive” each time. In addition, the remaining parasite growth % (stronger effect = lower value) in assay [16] was 26.9% and 12.7%. In addition, the activity, percent of control in [17] is 8.52% and 5.2%. In assay [20], the remaining proliferation (% of control), lower = more inhibition was 1.74% and 5.43%.
With `COc1nc(C)nc(Cl)c1NC1=NCCN1`, the Potency entry in assay [2], in [5], in [9], in [10] and in assay [11] was “inactive” in each case. Further, the molecule was classed as inactive in [3] and in assay [4]. Besides, the max response in assay [12] is 0.253% (inactive) and 33% (inactive). In [15], the parasite growth, % of DMSO control was found to be 89.8%.
Regarding `CS(=O)(=O)Nc1ccc([N+](=O)[O-])cc1Oc1ccccc1`, the Potency entry in assay [2], in assay [5], in assay [9], in assay [10] and in assay [11] was “inactive” in each case. Moreover, the molecule was classed as inactive in assay [3] and in assay [4]. The max response in [12] is -0.179% (inactive) and 5.92% (inactive). The parasite growth, % of DMSO control in assay [15] stood at 87.3%.
With `Nc1nc2c(ncn2COC(CO)CO)c(=O)[nH]1`, the Potency entry in assay [2], in [5], in assay [9], in assay [10] and in assay [11] was “inactive” in each case. Further, the molecule was called inactive in assay [3] and in assay [4]. Also, the max response in [12] was -13.4% (inactive) and 3.21% (inactive).
On to `O=C1N(c2ccccc2)c2ccccc2C1(Cc1ccncc1)Cc1ccncc1`, for which the Potency entry in [2], in [5], in [9], in [10] and in assay [11] was “inactive” each time. Besides, the call in [3] and in assay [4] was inactive. Besides, the max response in assay [12] was -4.76% (inactive) and 23.2% (inactive).

These data come from PubChem BioAssay (NCATS).
